NadD block: inhibitors of S. aureus NadD, primary screen, biochemical, colorimetric, uHTS; AID 602399, 2012; actives 0.78% (n = 360,000); Nicotinate-nucleotide adenylyltransferase NadD (Staphylococcus aureus N315); purified NadD enzyme, colorimetric absorbance read-out; inhibition, % at 20 µM; in the data active means inhibition above about 26%
H9c2 TAG inh: inhibitors of triacylglycerol accumulation, primary screen, cell-based, uHTS, fluorescence, H9c2; H9c2 cells, Nile Red lipid (TAG) fluorescence; cells loaded with 200 µM oleic acid; inhibition, % at 12.5 µM; actives 0.66% (n = 230,000); AID 651582, 2012;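 active means pattern-corrected inhibition of lipid staining of at least 50% with the nuclear-stain viability signal not falling by more than 50%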;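 further: 0% = DMSO wells and 100% = triacsin C control wells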
Cardio protect: cardioprotection against H2O2-induced cell death, primary screen, uHTS, H9c2 cells, ATPLite luminescence. actives 0.63% (n = 360,000). AID 588492, 2011. protection from H2O2 cell death, % at 20 µM. H9c2 cardiomyocytes, H2O2 injury protection, 2 h;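 active means compounds giving at least 50% protection of heart cells from peroxide-induced death in the single-dose screen, raw or plate-pattern-corrected value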;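 further: 0% = DMSO wells with peroxide and 100% = DMSO wells without peroxide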
A3A deaminase: APOBEC3A ssDNA deaminase inhibitors, primary screen, selectivity assay for APOBEC3G inhibitor project, biochemical, FAM/TAMRA oligo cleavage fluorescence. inhibition, % at 20 µM. actives 0.41% (n = 330,000). DNA dC->dU-editing enzyme APOBEC-3A (Homo sapiens), P31941. recombinant A3A, FAM/TAMRA ssDNA deamination fluorescence. AID 493011, 2011;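 active means at least 40% inhibition at 20 µM here, with at most 30% in a related deaminase screen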;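 further: plate controls were A3A with DMSO for no effect and wells lacking A3A enzyme for full effect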
Target sequence (P31941 whole entry, looked up): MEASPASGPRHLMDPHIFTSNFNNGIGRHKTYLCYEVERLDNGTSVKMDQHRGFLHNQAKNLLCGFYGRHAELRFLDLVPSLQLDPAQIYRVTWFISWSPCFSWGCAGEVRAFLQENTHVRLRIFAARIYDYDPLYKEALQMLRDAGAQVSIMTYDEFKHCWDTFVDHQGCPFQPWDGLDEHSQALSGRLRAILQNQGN
PfGluPho inh: PfG6PD enzyme inhibitors, primary screen, biochemical, fluorescence intensity, uHTS; glucose-6-phosphate dehydrogenase-6-phosphogluconolactonase (Plasmodium falciparum 3D7); PfGluPho enzyme, NADPH resazurin-diaphorase fluorescence; inhibition, % at 20 µM; actives 0.78% (n = 350,000);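 active means inhibition reaching at least a set limit at 20 µM in the primary screen, cut at about 59% in these data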;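 further: 0% = DMSO wells with substrate and 100% = DMSO wells lacking glucose-6-phosphate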
APOBEC3G inh: APOBEC3G DNA deaminase inhibitors, primary screen, biochemical, fluorescence, single-stranded DNA substrate, uHTS | inhibition, % at 20 µM | actives 0.28% (n = 330,000) | recombinant A3G, ssDNA deamination FAM/TAMRA fluorescence | DNA dC->dU-editing enzyme APOBEC-3G (Homo sapiens), Q9HC16;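 active means inhibition of at least 40% at 20 µM, with no more than 30% in the related APOBEC3A deaminase screen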;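 further: plate controls were DMSO wells with A3G for no effect and wells lacking A3G enzyme for full effect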
PfGluPho conf: PfG6PD inhibitors, hit retest, confirmation, biochemical, fluorescence intensity, single concentration; shares compounds with PfGluPho inh; recombinant PfGluPho, NADPH-diaphorase-resazurin fluorescence; inhibition, % at 20 µM; actives 34% (n = 2,400); AID 504753, 2011;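 active means inhibition of at least 50% at 20 µM in any single replicate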;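 further: 0% = DMSO with substrate and 100% = DMSO lacking glucose-6-phosphate substrate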
Diaphorase 10uM: diaphorase inhibitors and chemical oxidizers, confirmation, counter-screen for P. falciparum G6PD inhibitor project, biochemical, fluorescence intensity, 10 µM NADPH | AID 504862, 2011 | actives 39% (n = 820) | inhibition, % at 20 µM | shares compounds with PfGluPho inh | diaphorase-coupled resazurin reduction, NADPH 10 uM;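 active means average inhibition reaching 50% or more with the compound at 20 µM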;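 further: resorufin red fluorescence formed as diaphorase reduces resazurin using NADPH; 0% = DMSO with enzyme and 100% = DMSO without enzyme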
Diaph ctr 30uM: diaphorase inhibitors and chemical oxidizers, confirmation, counter-screen for P. falciparum G6PD inhibitor project, biochemical, fluorescence intensity, 30 µM NADPH; shares compounds with PfGluPho inh; actives 29% (n = 820); Diaphorase/resazurin coupled assay, resorufin fluorescence; inhibition, % at 20 µM;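 active means inhibition averaging 50% or more, tested at 20 µM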;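 further: 0% = DMSO with enzyme and 100% = DMSO wells lacking diaphorase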
Numbers without * were called inactive; . = not tested or not shown. Hits are enriched below; roughly 2.9% of the tested compounds scored in any of these assays.

SMILES | NadD block | H9c2 TAG inh | Cardio protect | A3A deaminase | PfGluPho inh | APOBEC3G inh | PfGluPho conf | others
CC(C)c1nnc(NC(=O)c2cccc(-n3cnnn3)c2)s1 | 2 | . | 5 | -1 | 76* | 0 | 56* | Diaphorase 10uM=53*;Diaph ctr 30uM=42
Nc1ccc(-c2nc3ccccc3o2)cc1 | -40 | . | -7 | 10 | -1 | -7 | .
C[C@@H]1CN([C@H](C)CO)C(=O)CCCn2cc(nn2)CO[C@H]1CN(C)C(=O)Cc1ccccc1 | 0 | 19 | 0 | . | -11 | . | .
CCc1nnc(NC(=O)C(NC(=O)c2ccccc2Cl)C(C)C)s1 (stereo not drawn) | -3 | -5 | 0 | 10 | 19 | -4 | .
CCN(CC)c1ccc(C=Nc2ccccc2C)c(O)c1 | -1 | . | -5 | -1 | 59* | -5 | 28
O=C(N/N=C/c1coc2ccccc2c1=O)c1ccccc1 | 5 | 2 | -1 | 1 | -10 | -14 | .
COC(=O)c1c(-c2cccnc2)csc1NC(=O)c1cc(C)on1 | 16 | . | 5 | -3 | 62* | -6 | 16
Cc1ccc(/C=C/C(=O)N2CCN(S(=O)(=O)c3cccs3)CC2)o1 | -2 | -3 | 7 | 1 | 73* | -3 | 39
FC(F)(F)c1cc(-c2cccs2)nc2cc(-c3ccccc3)nn12 | -2 | . | -3 | 0 | -2 | -7 | .
O=C(COC(=O)CSc1ccc(Br)cc1)NCc1ccco1 | -1 | 2 | -10 | -3 | 16 | -6 | .
COc1cc(/C=N/NC(=O)c2ccc(CN3C(=O)c4cccc5cccc3c45)cc2)cc(OC)c1O | 17 | 13 | 9 | 5 | 64* | 1 | 43
O=c1c2cc([N+](=O)[O-])ccc2sn1-c1ccccc1 | 7 | -5 | -30 | . | 121* | . | 105* | Diaphorase 10uM=12;Diaph ctr 30uM=17
COc1cc(/C=C/c2ccc3cccc(O)c3n2)cc(Cl)c1OC | 8 | . | 34 | -4 | 73* | -8 | -2
O=C(CNC(=O)C1COc2ccccc2O1)N/N=C\c1ccccc1Cl (stereo not drawn) | -1 | . | -8 | -2 | 60* | 4 | -2
CCOc1ccc(-n2c(N)c(C(=O)NCc3ccco3)sc2=S)cc1 | -2 | 13 | -5 | 3 | 85* | 30 | 31
CN1CCSc2ccc(C(=O)NCc3ccccc3F)cc21 | -1 | 3 | -2 | -2 | 63* | -11 | 14
S=C(Nc1cccnc1)Nc1cccc2cnccc12 | 3 | 5 | 36 | 2 | 28 | 18 | .
COc1ccc(-n2c(SCC#N)nc3c(sc(=S)n3-c3ccccc3)c2=O)c(OC)c1 | 9 | . | 3 | -3 | 91* | 26 | 41
COc1cc(-c2c(CCO)sc3ccccc23)cc(OC)c1OC | -2 | . | . | . | . | . | .
Cc1c(Cl)cccc1NC(=O)COC(=O)c1c2c(nc3ccccc13)CCN(Cc1ccccc1)C2 | 20 | . | 46 | 1 | 5 | -2 | .

Screens deposited in PubChem BioAssay by Sanford-Burnham Center for Chemical Genomics.
